Screening results from PubChem BioAssay.
HCV inhibitor = qHTS Assay for Inhibitors of Hepatitis C Virus (HCV) | AID 651820, 2012 | hit rate 3.4% among 340,000 | Potency, µM (highest dose often 41.8 µM), for inactives: at the top dose activity change, negative = inhibition, most hits filed as inhibitors | Huh7.5.1 HCVcc-Cre infection, luciferase reporter, 44 h; active = well fitted inhibition curve with a large enough effect; inconclusive = small, poorly fitted or top-dose-only effect, or another doubt; inactive = no such curve, though single readings can be large or run the other way; also: potency is read from the fitted curve at half-maximal effect
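Luciferase read-out (15 sec integration) after a 15 min room-temperature substrate step quantifies HCVcc-Cre infection. Cells, 1,000 per well, had compound added 4 h post-plating, then virus at ~0.5 moi, and were cultured 44 h.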
HCMV inh = qHTS Assay for inhibitors of the human cytomegalovirus (HCMV); HFF cells, HCMV-luciferase reporter, 72 h; hits give low values; activity change, negative = inhibition, % at 57.5 µM; hit rate 4.5% among 410,000; in the data active = activity change below about -60%; inconclusive = no clear call, values can overlap the other calls; inactive = above about -39%
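Luciferase read-out from HCMV-luciferase-infected HFFs (MOI 1 PFU/cell) 72 h post infection at 37C; compounds added after 16 h cell attachment; activity normalized between buffer-only basal and Salinomycin (10uM) inhibitor controls.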
VACV Venus inh = qHTS for Stage-Specific Inhibitors of Vaccinia Orthopoxvirus: Venus Reporter Primary qHTS; Vaccinia virus Venus reporter expression, fluorescence; Potency, µM (series often up to 36.5 µM), for the others: at the highest dose activity change, negative = inhibition, actives largely listed as inhibitors; hit rate 0.46% among 330,000; AID 720580, 2013; calls by dose curve; tested in A549 cells; also: potency is read from the fitted curve at half-maximal effect; nearly all actives have a fitted effect of over 30% in size
FMDV antiviral = High Throughput Screening for Foot and Mouth Disease Virus Antivirals. FMDV antiviral cell-based qHTS. Potency, µM (doses to about 57.9 µM), without a hit: top-dose activity change, negative = inhibition, hits mostly inhibitors. hit rate 1.2% among 410,000; calls by dose curve; tested in HEK293T cells; also: read-out not given here; potency is read from the fitted curve at half-maximal effect; nearly all actives have a fitted effect of over 45% in size
Vaccinia mCherry = qHTS for Stage-Specific Inhibitors of Vaccinia Orthopoxvirus: mCherry Reporter Primary qHTS. Vaccinia virus mCherry reporter infection, fluorescence. Potency, µM (highest dose often 36.5 µM), for the others: at the top dose activity change, negative = inhibition, hits mostly inhibitors. hit rate 0.63% among 310,000; calls by dose curve; tested in A549 cells; also: potency is read from the fitted curve at half-maximal effect; nearly all actives have a fitted effect of over 35% in size
Starred values were filed as active, the others as inactive; [ ] = another dose, or the depositor's remark. Sampled rows, rich in hits. Any-hit rate of the full collection: about 7.3%. % is scaled to controls: 0 for no effect and ±100 for the full control effect.

Results for CCOC(=O)c1c(Nc2ccc(C)c(C)c2)nnc(-c2ccccc2)c1-c1ccccc1 ?
HCMV inh: -21.9; VACV Venus inh: 3.0%; FMDV antiviral: -26.7%; Vaccinia mCherry: 5.2%

What do the screens show for `Cc1nc(Nc2ccc(Cl)cc2)cc(-c2ccccc2)n1`?
HCMV inh: -3.3; VACV Venus inh: 2.8%; FMDV antiviral: 0.0%; Vaccinia mCherry: -6.4%

What do the screens show for `Cc1sc2ncnc(N3CCN(S(=O)(=O)c4ccc(Br)cc4)CC3)c2c1C`?
HCMV inh: 1.2; VACV Venus inh: -13.9%; FMDV antiviral: inconclusive; Vaccinia mCherry: inactive

What do the screens show for `O=C(O)c1cc(-c2ccccc2)n(-c2ccccc2C(=O)O)n1`?
HCV inhibitor: 14.2%; HCMV inh: -99.9*; VACV Venus inh: -7.5%; FMDV antiviral: 12.5%; Vaccinia mCherry: -10.0%

How did O=C(NCc1ccco1)c1ccc2c(c1)N(Cc1ccccc1F)C(=O)c1ccccc1S2(=O)=O do in these assays?
HCMV inh: -66.1*; VACV Venus inh: -13.0%; FMDV antiviral: 4.9%; Vaccinia mCherry: -17.5%

How did Cc1cccc2sc(N(CCCN(C)C)C(=O)CCc3ccccc3)nc12 do in these assays?
HCV inhibitor: 10µM*; HCMV inh: -71.6*; VACV Venus inh: inconclusive; FMDV antiviral: -12.3%; Vaccinia mCherry: inconclusive

What do the screens show for `S=C(NCc1ccco1)N/N=C/c1cccnc1`?
HCV inhibitor: 6.7%; HCMV inh: -67.8*; FMDV antiviral: -5.8%

How did CCOc1nc(-c2ccccc2)ccc1-c1noc(-c2ccc(C)cc2)n1 do in these assays?
HCMV inh: 6.7; VACV Venus inh: 4.9%; FMDV antiviral: -8.2%; Vaccinia mCherry: -3.7%

How did CCn1c(Sc2ccc([N+](=O)[O-])cn2)nnc1-c1ccco1 do in these assays?
HCV inhibitor: inconclusive; HCMV inh: -85.7*; VACV Venus inh: inconclusive; FMDV antiviral: inconclusive; Vaccinia mCherry: 12.6µM*

How did O=S(Cc1ccccc1)CC(O)(c1ccc(Cl)cc1)c1ccc(Cl)cc1 (stereo unspecified) do in these assays?
HCV inhibitor: -15.1%; HCMV inh: -91.6*; FMDV antiviral: 8.2%

How did O=C1/C(=C\c2ccc(O)c(O)c2)SC(=S)N1Cc1ccccc1 do in these assays?
HCV inhibitor: inconclusive; HCMV inh: inconclusive; VACV Venus inh: inactive; FMDV antiviral: -19.8%; Vaccinia mCherry: inactive

Results for Cc1nn(-c2ccc3nnc(C)n3n2)c(C)c1CCC(=O)Nc1ccc(OC(F)(F)F)cc1 ?
HCMV inh: -23.5; VACV Venus inh: -16.4%; FMDV antiviral: -15.0%; Vaccinia mCherry: -19.0%

Results for O=C(CCC(=O)Nc1ccc(Br)cc1)N/N=C/c1ccccc1O ?
HCV inhibitor: inconclusive; HCMV inh: -65.6*; VACV Venus inh: inconclusive; FMDV antiviral: 23.6%; Vaccinia mCherry: 5.62µM*

How did Cc1cnc(-n2ncc(C(=O)N(C)CCc3ccccn3)c2-c2cccs2)nc1-c1ccc(F)cc1 do in these assays?
VACV Venus inh: -5.2%; FMDV antiviral: -14.5%; Vaccinia mCherry: -16.6%

How did O=C(Cc1sc(-c2ccccc2)nc1-c1ccccc1)Nc1ccc(Cl)cc1 do in these assays?
HCV inhibitor: -1.8%; HCMV inh: -76.0*; VACV Venus inh: -7.5%; FMDV antiviral: -16.0%; Vaccinia mCherry: -14.2%

What do the screens show for `CN(c1ccccc1)c1nc(N2CCCC2)nc(-n2ccnc2)n1`?
HCV inhibitor: inconclusive; HCMV inh: -19.7; VACV Venus inh: inconclusive; FMDV antiviral: inconclusive; Vaccinia mCherry: -15.6%

Results for Fc1ccc(/C=C2\CCCC3=C2Nc2ncnn2C3c2ccc(F)cc2)cc1 (stereo unspecified) ?
HCV inhibitor: inconclusive; HCMV inh: 18.2; VACV Venus inh: 17.8µM*; FMDV antiviral: inconclusive; Vaccinia mCherry: inconclusive

What do the screens show for `COc1ccc(NC(=O)c2oc3ccc(S(=O)(=O)N4CCC5(CC4)OCCO5)cc3c2C)cc1`?
HCV inhibitor: 12.6µM*; HCMV inh: -17.4; FMDV antiviral: 12.6µM*

How did COCCCNc1nc(NCc2ccccc2OC)c2cnn(C)c2n1 do in these assays?
HCMV inh: -18.8; VACV Venus inh: -17.9%; FMDV antiviral: inconclusive; Vaccinia mCherry: -13.8%

How did O=C(N/C=N/OCc1ccc(Cl)cc1Cl)NOCc1c(Cl)cccc1Cl do in these assays?
HCV inhibitor: inconclusive; HCMV inh: -31.7; VACV Venus inh: -15.8%; FMDV antiviral: inconclusive; Vaccinia mCherry: -7.5%

What do the screens show for `O=C(CNc1cccc(C(F)(F)F)c1)N/N=C/c1cccc(Br)c1`?
HCV inhibitor: inconclusive; HCMV inh: -73.5*; VACV Venus inh: inconclusive; FMDV antiviral: -0.7%; Vaccinia mCherry: -23.9%

What do the screens show for `Cc1cc(Cl)nc2nc(Cl)ccc12`?
VACV Venus inh: -9.4%; Vaccinia mCherry: 25.1%

Results for O=C(NCCc1ccccc1F)c1ccc2c(c1)OCCO2 ?
HCV inhibitor: 3.5%; HCMV inh: -98.6*; VACV Venus inh: -2.5%; FMDV antiviral: 2.82µM*; Vaccinia mCherry: -6.8%

How did O=C(O)c1ccc2c(ccc3nn(-c4ccc(/C=C/c5ccc(-n6nc7ccc8cc(C(=O)O)ccc8c7n6)cc5[S+](=O)([O-])[O-])c([S+](=O)([O-])[O-])c4)nc32)c1 do in these assays?
VACV Venus inh: -15.4%; Vaccinia mCherry: -9.7%

Results for CCCCCCn1c(=O)n2n(c1=O)C[C@]1(OC(=O)NCC3CCCCC3)CN(S(=O)(=O)c3ccc(C)cc3)C[C@]1(O)C2 ?
HCMV inh: 11.7; VACV Venus inh: 10µM*; FMDV antiviral: inconclusive; Vaccinia mCherry: inconclusive

What do the screens show for `COc1ccc(Cl)cc1C(=O)Nc1ccc(NC(C)=O)cc1`?
HCV inhibitor: inconclusive; VACV Venus inh: -13.3%; FMDV antiviral: 7.7%; Vaccinia mCherry: -19.9%

Results for C=C1C(=O)O[C@H]2[C@H]1[C@H](OC(=O)CC(=O)O[C@@H]1C[C@@H](C)[C@@H]3C=CC(=O)[C@@]3(C)[C@H]3OC(=O)C(=C)[C@H]13)C[C@@H](C)[C@H]1C=CC(=O)[C@]12C ?
HCV inhibitor: inconclusive; HCMV inh: -38.0; VACV Venus inh: -26.7%; FMDV antiviral: -19.0%; Vaccinia mCherry: inconclusive

How did COc1ccc(CNc2ccnc(-c3ccccc3CN(C)C)n2)c(OC)c1 do in these assays?
FMDV antiviral: -20.2%

How did N#Cc1ccccc1Cn1c(=O)n(CCCC(=O)NCc2ccccc2Cl)c(=O)c2ccccc21 do in these assays?
HCMV inh: 26.4; VACV Venus inh: inconclusive; FMDV antiviral: inconclusive; Vaccinia mCherry: inconclusive

What do the screens show for `CCOc1cc(/C=N/NC(=O)Cn2nc([N+](=O)[O-])cc2C)cc(Br)c1OCc1ccccc1F`?
HCV inhibitor: 15.2%; HCMV inh: -96.2*; FMDV antiviral: 0.0%

What do the screens show for `Cc1nnsc1C(=O)NCC1Cc2cccc(-c3ncccn3)c2O1` (stereo unspecified)?
VACV Venus inh: -1.9%; FMDV antiviral: -15.0%; Vaccinia mCherry: -9.4%

Results for Cc1cc(-c2ccnc(-n3ncc(C(=O)N4CCCCC4c4cccnc4)c3C3CC3)n2)c(C)s1 (stereo unspecified) ?
VACV Venus inh: -6.2%; FMDV antiviral: 1.2%; Vaccinia mCherry: 0.2%

How did COc1ccc(-c2ccc(/C=C3/C(=N)N4C(C)=CSC4=NC3=O)o2)c([N+](=O)[O-])c1 do in these assays?
HCV inhibitor: -13.4%; HCMV inh: 9.2; VACV Venus inh: 53.5%; FMDV antiviral: 39.8µM*; Vaccinia mCherry: -10.4%
